# Measurements published in PubChem BioAssay (NCATS).
# “And” between values parts separate entries of the source, which are not always exact repeats. Equal entries are not always repeated. Records with an inconclusive call do not appear. The source made the active and inactive calls. Unless noted, calls follow the shape of the dose curve; as a rule, active = well fitted curve in either direction with a large enough effect (not every such curve was filed as active); inconclusive = small, poorly fitted or top-dose-only effect, or another doubt; inactive = flat fitted curve, though single readings scatter.
# Columns and labels:
# [1] = AP1 Signaling Pathway (AID 357); settings: ME-180 AP-1-bla reporter, EGF-induced, beta-lactamase ratio, 5 h; also: % is scaled to controls: 0 for no effect and ±100 for the full control effect
# Method in brief: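 AP-1-bla ME-180 cells with beta-lactamase reporter under AP-1 response element, stimulated with EC50 EGF; compounds titrated, 5 hours at 37 degrees Celsius. CCF4 read at 460/530 nm ratio; positive and negative modulators judged by AC50.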
# [2] = target: Cytochrome P450 1A2 (Homo sapiens) (UniProt P05177); assay: p450-cyp1a2 (AID 410; calls by dose curve; also: potency is read from the fitted curve at half-maximal effect;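 as to activity change, negative = inhibition: -100% = full effect of reference inhibitor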); settings: recombinant CYP1A2, luciferin-ME demethylation, luminescence; series mostly up to 57 µM
# Method in brief: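 Inhibition was calculated relative to 57 uM furafylline (full inhibition). The reaction used human CYP1A2 at 20nM with Luciferin-ME at its Km, 100uM, driven by an NADPH-regenerating system for 60 min at room temperature.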
# [3] = NFAT Signaling Pathway (AID 444); settings: Jurkat NFAT-bla M1, carbachol, beta-lactamase ratio, 5 h;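 also: carbachol stimulus at about its EC50 of 1 µM final; % is scaled to controls: 0 for no effect and ±100 for the full control effect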
# Method in brief: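 Jurkat cells with NFAT-driven β-lactamase reporter and co-expressed M1 receptor, stimulated with carbachol (final 1 uM, ~EC50), compound titration, 5 h at 37 °C. CCF4 loaded 1 h at RT; 460/530 nm ratio gave %activity and AC50.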
# [4] = Stat Signaling Pathway (AID 446); settings: ME-180 (cervical carcinoma) SIE beta-lactamase reporter, IL-6 stimulated, 5 h;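 also: ME-180 cervical cancer cells given 40 pM IL-6 alongside compound; SIE-controlled beta-lactamase reporter measured as 460/530 nm FRET emission ratio; % is scaled to controls: 0 for no effect and ±100 for the full control effect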
# Method in brief: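 IL-6/STAT signaling read in ME-180 cells via an SIE beta-lactamase reporter. Stimulus was 40 pM IL-6 (its AC50) for 5 hrs, so both activation and inhibition register.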
# [5] = target: Glucocorticoid receptor (Homo sapiens) (UniProt P04150); assay: GR-GFP Redistribution (AID 450;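 active = compounds whose dose series gives a full or clear partial fitted curve of increased nuclear translocation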; also: potency is read from the fitted curve at half-maximal effect); settings: U2OS GR-GFP nuclear translocation, laser cytometry, 2 h
# [6] = target: Glucocorticoid receptor (Homo sapiens) (UniProt P04150); assay: GR-EFC Redistribution (AID 451; calls by dose curve; also: potency is read from the fitted curve at half-maximal effect); settings: CHO-K1 GR-EFC translocation, beta-gal luminescence, 2 h
# Method in brief: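 CHO-K1 cells expressing nuclear EA and GR-ED fragments of b-gal; compounds titrated up to 46 uM final, 2 h at 37 C. GR nuclear translocation read as complemented b-gal luminescence after 1 h RT detection.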
# [7] = target: Mitogen-activated protein kinase 10 (Mus musculus) (UniProt Q61831); assay: JNK3 AlphaScreen Assay (AID 530); settings: JNK3 lysate, c-Jun phosphorylation; series mostly up to 57.1 µM;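 also: kinase came from lysate of stimulated human HepG2 cells; signal reports phosphorylation of biotinylated GST-cJun 1-79 at Ser73 with 10 µM ATP; % is scaled to controls: 0 for no effect and ±100 for the full control effect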
# Method in brief: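 qHTS format: compounds tested as titrations against IL-1beta/TNF-alpha-activated HepG2 lysate JNK3 with biotin-GST-cJun substrate and 10 uM ATP at room temperature. Loss of anti-phospho-cJun AlphaScreen signal indicates inhibition.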
# [8] = target: 3',5'-cyclic-AMP phosphodiesterase 4B (Homo sapiens) (UniProt Q07343); assay: qHTS Assay for Inhibitors of PDE-IV (AID 607; active = well fitted activation curve with a large enough effect in the main read-out, with a control signal flat, not every such curve was filed as active; also: % of control where 0% means no effect); settings: HEK293 ACTOne CNG channel cells, membrane potential fluorescence; series mostly up to 22.9 µM
# Method in brief: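 Live HEK293 cells with a modified cyclic nucleotide-gated (CNG) channel report intracellular cAMP via membrane-potential dye fluorescence (ex 535/em 590 nm). Endogenous PDE-IV was targeted. Compounds were tested at up to 22.9 uM final; RO 20-1724 100 uM served as control.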
# [9] = target: Pyruvate kinase (Leishmania mexicana) (UniProt Q27686); assay: qHTS Validation Assay for Inhibitors of Leishmania Mexicana Pyruvate Kinase (AID 945; active = well fitted curve in the direction sought with a large enough effect; an effect the other way counts as inactive or inconclusive;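 also: 0% = DMSO only neutral control wells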); settings: purified L. mexicana pyruvate kinase, enzyme activity, E451W mutant enzyme; series mostly up to 57.5 µM
# Method in brief: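 Eight-point qHTS titrations in triplicate, data normalized to DMSO neutral control. Reaction: 0.2 nM LmPYK E451W mutant, 0.5 mM PEP, 0.1 mM ADP, 7 mM MgCl2, pH 7.2, one hour at room temperature; luminescent ATP detection.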
# [10] = target: Pyruvate kinase PKM (Homo sapiens) (UniProt P14618); assay: qHTS Assay for Activators of Human Muscle Pyruvate Kinase (AID 954; active = well fitted curve in the direction sought with a large enough effect, not every such curve was filed as active;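 also: 0% = uninhibited enzyme and -100% = no enzyme or full thiadiazolimine inhibition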); settings: purified human muscle pyruvate kinase, luciferase-coupled luminescence, 1 h; series mostly up to 57.5 µM
# Method in brief: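 Enzyme was run at intermediate activity so both inhibitors and activators could be detected. ATP formed from ADP and PEP by 0.1 nM human PKM2 during a 1 h room-temperature incubation was quantified by coupled luciferase luminescence.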
# [11] = target: Alpha-galactosidase A (Homo sapiens) (UniProt P06280); assay: Counterscreen for Glucocerebrosidase Inhibitors: qHTS Assay for Human alpha-Galactosidase at pH 4.5 (AID 992; active = well fitted curve in the direction sought with a large enough effect; an effect the other way counts as inactive or inconclusive; also: 0% is about no effect); settings: purified enzyme, fluorogenic substrate; series mostly up to 76.9 µM
# Method in brief: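 Read-out is 4-methylumbelliferone fluorescence (365 nm excitation, 440 nm emission) after a pH 10 NaOH/glycine stop. Reactions held 2 nM enzyme and 80 uM substrate at pH 4.5 for 20 min at room temperature.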
# [12] = target: alpha-glucosidase (Oryza sativa, rice) (UniProt Q653V4); assay: Counterscreen for Glucocerebrosidase Inhibitors: qHTS Assay for Rice alpha-Glucosidase at pH 5.0 (AID 997; active = well fitted curve in the direction sought with a large enough effect; an effect the other way counts as inactive or inconclusive;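 also: 0% = full activity with enzyme and -100% = basal without enzyme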); settings: rice alpha-glucosidase enzyme activity; series mostly up to 76.9 µM
# Method in brief: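 Rice alpha-glucosidase (4 nM final) with 400 uM 4-methylumbelliferyl-alpha-D-glucopyranoside in citrate buffer pH 5.0, 20 min at room temperature, stopped at pH 10; fluorescence 365/440 nm, compounds 0.7 nM–77 uM, AC50 from Hill fits.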
# [13] = qHTS Assay for Lipid Storage Modulators (AID 1519; calls by dose curve); settings: Drosophila S3 cells, BODIPY lipid droplet/cell ratio, laser cytometry, cells loaded with oleic acid
# Method in brief: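 Cells seeded at 5,000 per well were treated with compounds over a concentration series and loaded with oleic acid (400 uM, as added). Lipid droplet fluorescence (488 nm excitation, 500-530 nm channel) was read by laser-scanning cytometry and normalized to 20 uM Triacsin C.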
# [14] = target: Ubiquitin carboxyl-terminal hydrolase 1 (Homo sapiens) (UniProt O94782); assay: Inhibitors of USP1/UAF1: Pilot qHTS (AID 504865; active = well fitted curve in the direction sought with a large enough effect; an effect the other way counts as inactive or inconclusive;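 also: rhodamine fluorescence freed from ubiquitin-rhodamine substrate followed over time; top concentration of the series differs between compounds; % is scaled to controls: 0 for no effect and ±100 for the full control effect; nearly all actives have a fitted effect of over 35% in size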); settings: purified USP1/UAF1, Ub-rhodamine cleavage fluorescence; series mostly up to 54.9 µM
# Method in brief: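 USP1/UAF1 complex at 1 nM preincubated 15 min at room temperature with compound, then Ub-Rho substrate added at 150 nM final. Fluorescence (480/540 nm) read kinetically in 50 mM HEPES pH 7.8, 0.5 mM EDTA, 1 mM TCEP, 0.1 mg/ml BSA, 0.01% Tween-20.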
# [15] = target: ATP-dependent 6-phosphofructokinase (Trypanosoma brucei brucei) (UniProt O15648); assay: qHTS Assay to Find Inhibitors of T. brucei phosphofructokinase: hit validation (AID 492961; active = well fitted curve in the direction sought with a large enough effect; an effect the other way counts as inactive or inconclusive); settings: T. brucei PFK, ADP-Glo luminescence; series mostly up to 24.3 µM
# Method in brief: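 Inhibition of parasite PFK is measured as reduced ADP formation, quantified via luciferase after ATP depletion. Assay used 0.1 mM ATP, 0.5 mM F6P, 1.25 nM enzyme, 45 min incubation.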
# [16] = target: Luciferin 4-monooxygenase (Photinus pyralis) (UniProt P08659); assay: Biochemical firefly luciferase enzyme assay for NPC (AID 624030; active = well fitted curve in the direction sought with a large enough effect; an effect the other way counts as inactive or inconclusive;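 also: purified P. pyralis luciferase at 10 nM with luciferin and ATP substrate; 0% = DMSO and -100% = full luciferase inhibition by PTC124 control; nearly all actives have a fitted effect of over 70% in size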); settings: purified P. pyralis luciferase, luminescence, 5 min; series mostly up to 58.6 µM
# Method in brief: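 Purified P. pyralis luciferase at 10 nM in 50 mM Tris Acetate (final), luminescence read within 5 minutes of enzyme addition to compounds. Activity normalised to PTC124 versus DMSO; concentration-response curves classed by r2, magnitude and activity.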
# [17] = qHTS profiling for inhibitors of Plasmodium falciparum proliferation (AID 504749; active = well fitted curve in the direction sought with a large enough effect; an effect the other way counts as inactive or inconclusive;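 also: 0% = DMSO vehicle and full inhibition = artemisinin control; nearly all actives have a fitted effect of over 60% in size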); settings: P. falciparum in erythrocytes, SYBR Green DNA, 72 h
# Method in brief: (§1)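 Readout was DNA-dye fluorescence from lysed cultures, ex 485/em 535 nm. Parasitized red cells had grown 72 h with compound; data scaled between 0.29 uM artemisinin and DMSO wells and corrected using vehicle-only plates.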
# AS120 = assay: as above; settings: P. falciparum in erythrocytes, SYBR Green DNA, 72 h; series mostly up to 28.7 µM
# Method in brief: as §1
# CP250 = assay: as above; settings: P. falciparum in erythrocytes, SYBR Green DNA, 72 h; series mostly up to 12.8 µM
# Method in brief: as §1
# [18] = target: Lysosomal acid glucosylceramidase (Homo sapiens) (UniProt P04062); assay: Glucocerebrosidase-p2 (AID 348; in the data active = potency below about 10 µM; also: potency is read from the fitted curve at half-maximal effect); settings: purified GBA, blue fluorogenic substrate, 40 min
# Method in brief: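 Compounds titrated from 0.6 nM upwards against 0.2 nM enzyme in pH 5.9 citric acid/KH2PO4, taurocholate, tween-20; blue fluorogenic substrate 80 uM, 40 min room temperature, stopped and read Ex 365/Em 440 for AC50.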
# [19] = measured here: cell count channel max response
# [20] = measured here: lipid channel max response
# Alpha-galactosidase A (Homo sapiens), sequence (P06280 whole entry, looked up): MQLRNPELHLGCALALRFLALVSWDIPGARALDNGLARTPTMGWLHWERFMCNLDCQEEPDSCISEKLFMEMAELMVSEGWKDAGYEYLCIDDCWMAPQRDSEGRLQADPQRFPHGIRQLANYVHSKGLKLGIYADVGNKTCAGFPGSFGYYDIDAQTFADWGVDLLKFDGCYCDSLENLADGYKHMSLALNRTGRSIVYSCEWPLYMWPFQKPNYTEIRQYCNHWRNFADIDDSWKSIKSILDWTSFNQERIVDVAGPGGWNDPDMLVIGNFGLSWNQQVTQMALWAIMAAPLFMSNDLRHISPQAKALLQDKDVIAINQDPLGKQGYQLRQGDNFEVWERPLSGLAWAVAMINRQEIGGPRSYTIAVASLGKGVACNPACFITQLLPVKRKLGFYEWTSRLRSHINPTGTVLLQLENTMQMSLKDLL
# Ubiquitin carboxyl-terminal hydrolase 1 (Homo sapiens), sequence (O94782 whole entry, looked up): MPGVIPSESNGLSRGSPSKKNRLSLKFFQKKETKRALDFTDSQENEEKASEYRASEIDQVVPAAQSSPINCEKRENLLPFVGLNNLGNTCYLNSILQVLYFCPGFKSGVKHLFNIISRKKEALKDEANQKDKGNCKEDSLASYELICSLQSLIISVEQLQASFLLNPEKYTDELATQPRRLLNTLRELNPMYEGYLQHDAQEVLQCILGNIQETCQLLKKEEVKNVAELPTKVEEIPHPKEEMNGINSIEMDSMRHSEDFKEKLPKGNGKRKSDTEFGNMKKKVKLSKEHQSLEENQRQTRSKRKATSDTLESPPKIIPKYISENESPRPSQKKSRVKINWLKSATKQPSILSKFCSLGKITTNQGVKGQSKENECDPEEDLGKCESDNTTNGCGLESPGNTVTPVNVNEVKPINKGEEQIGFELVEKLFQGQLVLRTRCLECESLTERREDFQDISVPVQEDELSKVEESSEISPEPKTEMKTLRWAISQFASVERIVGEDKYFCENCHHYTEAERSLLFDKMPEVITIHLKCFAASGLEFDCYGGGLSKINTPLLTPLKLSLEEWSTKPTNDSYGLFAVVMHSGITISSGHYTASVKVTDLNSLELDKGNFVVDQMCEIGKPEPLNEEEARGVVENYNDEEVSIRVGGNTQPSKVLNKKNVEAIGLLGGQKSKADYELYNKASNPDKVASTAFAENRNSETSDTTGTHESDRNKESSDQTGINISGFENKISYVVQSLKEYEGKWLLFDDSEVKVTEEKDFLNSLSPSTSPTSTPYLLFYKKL
# Pyruvate kinase (Leishmania mexicana), sequence (Q27686 2-499 E452W): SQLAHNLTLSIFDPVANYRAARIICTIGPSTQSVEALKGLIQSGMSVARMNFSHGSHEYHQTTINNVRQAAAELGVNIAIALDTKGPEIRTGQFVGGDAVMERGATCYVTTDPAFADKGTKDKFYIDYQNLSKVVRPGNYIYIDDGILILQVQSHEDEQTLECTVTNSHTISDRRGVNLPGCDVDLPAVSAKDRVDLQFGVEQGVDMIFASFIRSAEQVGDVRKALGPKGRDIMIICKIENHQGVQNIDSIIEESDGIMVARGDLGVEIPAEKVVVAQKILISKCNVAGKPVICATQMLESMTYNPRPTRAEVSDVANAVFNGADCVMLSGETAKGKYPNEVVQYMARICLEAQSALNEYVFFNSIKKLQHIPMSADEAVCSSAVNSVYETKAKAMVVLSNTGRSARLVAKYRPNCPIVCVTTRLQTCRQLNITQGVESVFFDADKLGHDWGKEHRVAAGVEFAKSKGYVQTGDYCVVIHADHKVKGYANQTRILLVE
# 3',5'-cyclic-AMP phosphodiesterase 4B (Homo sapiens), sequence (Q07343 whole entry, looked up): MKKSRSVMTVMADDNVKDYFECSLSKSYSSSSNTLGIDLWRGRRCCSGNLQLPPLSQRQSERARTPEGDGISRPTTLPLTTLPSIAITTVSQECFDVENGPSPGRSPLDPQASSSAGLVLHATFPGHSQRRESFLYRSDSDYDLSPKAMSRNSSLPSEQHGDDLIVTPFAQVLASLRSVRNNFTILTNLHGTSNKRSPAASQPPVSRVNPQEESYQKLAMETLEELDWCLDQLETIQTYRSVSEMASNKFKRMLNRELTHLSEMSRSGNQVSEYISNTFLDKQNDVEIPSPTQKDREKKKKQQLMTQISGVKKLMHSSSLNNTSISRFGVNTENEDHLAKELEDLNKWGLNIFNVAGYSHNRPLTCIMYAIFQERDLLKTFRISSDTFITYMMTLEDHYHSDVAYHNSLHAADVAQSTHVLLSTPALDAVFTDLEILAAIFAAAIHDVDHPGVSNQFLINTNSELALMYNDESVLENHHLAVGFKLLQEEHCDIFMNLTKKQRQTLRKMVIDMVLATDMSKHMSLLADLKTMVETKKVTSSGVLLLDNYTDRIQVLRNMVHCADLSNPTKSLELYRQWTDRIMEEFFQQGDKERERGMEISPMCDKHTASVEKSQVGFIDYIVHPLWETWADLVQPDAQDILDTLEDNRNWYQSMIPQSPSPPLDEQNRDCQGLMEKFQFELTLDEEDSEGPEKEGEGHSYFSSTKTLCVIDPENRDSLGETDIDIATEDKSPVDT
# Pyruvate kinase PKM (Homo sapiens), sequence (P14618 whole entry, looked up): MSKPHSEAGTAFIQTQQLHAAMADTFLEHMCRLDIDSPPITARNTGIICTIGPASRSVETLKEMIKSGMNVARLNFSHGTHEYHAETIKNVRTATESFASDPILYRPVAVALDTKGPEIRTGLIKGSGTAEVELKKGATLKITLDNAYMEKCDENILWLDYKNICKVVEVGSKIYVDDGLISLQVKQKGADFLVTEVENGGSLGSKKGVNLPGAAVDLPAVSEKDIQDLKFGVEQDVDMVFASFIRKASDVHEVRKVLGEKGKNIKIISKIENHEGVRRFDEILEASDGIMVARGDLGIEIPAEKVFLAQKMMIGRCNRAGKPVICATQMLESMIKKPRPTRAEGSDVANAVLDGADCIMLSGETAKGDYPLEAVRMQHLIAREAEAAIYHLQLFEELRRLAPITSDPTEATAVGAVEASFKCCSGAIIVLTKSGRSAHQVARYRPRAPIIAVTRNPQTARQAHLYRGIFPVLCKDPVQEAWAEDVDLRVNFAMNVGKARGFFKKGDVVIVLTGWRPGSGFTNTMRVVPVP
# Glucocorticoid receptor (Homo sapiens), sequence (P04150 whole entry, looked up, the tested form may be a part): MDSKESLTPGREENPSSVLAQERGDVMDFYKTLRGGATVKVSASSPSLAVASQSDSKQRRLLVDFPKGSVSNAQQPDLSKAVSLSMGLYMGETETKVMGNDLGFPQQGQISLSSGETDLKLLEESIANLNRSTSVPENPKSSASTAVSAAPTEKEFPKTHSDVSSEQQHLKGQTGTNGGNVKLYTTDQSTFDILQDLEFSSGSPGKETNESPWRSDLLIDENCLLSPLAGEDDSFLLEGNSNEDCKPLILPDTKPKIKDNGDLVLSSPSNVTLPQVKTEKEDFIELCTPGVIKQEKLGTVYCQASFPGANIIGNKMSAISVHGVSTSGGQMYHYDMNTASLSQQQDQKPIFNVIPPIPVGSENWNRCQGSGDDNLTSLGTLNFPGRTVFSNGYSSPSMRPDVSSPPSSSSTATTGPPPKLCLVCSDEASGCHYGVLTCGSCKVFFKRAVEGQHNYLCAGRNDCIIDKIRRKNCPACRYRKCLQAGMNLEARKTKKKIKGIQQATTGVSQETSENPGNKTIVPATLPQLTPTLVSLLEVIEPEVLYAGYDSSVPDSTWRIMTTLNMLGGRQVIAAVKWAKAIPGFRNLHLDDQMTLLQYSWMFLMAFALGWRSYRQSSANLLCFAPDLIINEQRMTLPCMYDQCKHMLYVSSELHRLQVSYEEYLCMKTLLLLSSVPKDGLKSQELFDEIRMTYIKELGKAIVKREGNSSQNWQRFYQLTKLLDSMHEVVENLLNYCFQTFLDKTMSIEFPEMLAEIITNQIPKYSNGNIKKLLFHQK
# Cytochrome P450 1A2 (Homo sapiens), sequence (P05177 whole entry, looked up): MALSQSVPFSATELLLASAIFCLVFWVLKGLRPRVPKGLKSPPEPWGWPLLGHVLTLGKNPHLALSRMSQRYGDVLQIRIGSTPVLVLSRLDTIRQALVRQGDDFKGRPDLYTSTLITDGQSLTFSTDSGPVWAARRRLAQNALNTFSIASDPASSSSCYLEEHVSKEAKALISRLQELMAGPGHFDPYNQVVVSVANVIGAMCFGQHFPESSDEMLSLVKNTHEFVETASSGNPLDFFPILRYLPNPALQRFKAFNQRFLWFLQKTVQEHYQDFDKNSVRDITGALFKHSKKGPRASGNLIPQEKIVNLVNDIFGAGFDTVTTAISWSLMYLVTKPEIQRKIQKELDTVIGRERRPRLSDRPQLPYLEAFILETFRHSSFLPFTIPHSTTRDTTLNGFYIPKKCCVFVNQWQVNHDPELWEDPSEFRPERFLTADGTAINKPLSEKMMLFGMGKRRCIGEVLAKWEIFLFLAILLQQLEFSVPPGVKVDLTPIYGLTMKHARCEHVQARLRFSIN
# ATP-dependent 6-phosphofructokinase (Trypanosoma brucei brucei), sequence (O15648 whole entry, looked up): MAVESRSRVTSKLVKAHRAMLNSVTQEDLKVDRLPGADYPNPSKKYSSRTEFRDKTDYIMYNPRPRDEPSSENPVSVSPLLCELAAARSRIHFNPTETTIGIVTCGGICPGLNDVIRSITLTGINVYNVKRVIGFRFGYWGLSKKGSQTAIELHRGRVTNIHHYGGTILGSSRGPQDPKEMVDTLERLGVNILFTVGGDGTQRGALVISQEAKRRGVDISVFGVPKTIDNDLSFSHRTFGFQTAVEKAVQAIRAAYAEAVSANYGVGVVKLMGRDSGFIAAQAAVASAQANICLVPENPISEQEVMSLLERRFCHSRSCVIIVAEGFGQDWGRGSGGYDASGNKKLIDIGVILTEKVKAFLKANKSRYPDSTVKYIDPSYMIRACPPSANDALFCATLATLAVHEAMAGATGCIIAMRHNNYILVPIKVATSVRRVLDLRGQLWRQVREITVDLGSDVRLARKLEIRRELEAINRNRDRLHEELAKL
structure (smiles),measurement,setting,value
CC(C)(Oc1ccc([C@@H]2CC2(Cl)Cl)cc1)C(=O)O,"activity change, negative = inhibition",[1]; at 17.2 µM (top of the series),-1.19% (inactive)
same,"activity change, negative = inhibition",[1]; at 38 µM (top of the series),-10.2% (inactive)
same,Potency,[2],inactive
same,"activity change, negative = inhibition",[3]; at 17.2 µM (top of the series),-16.8% (inactive)
same,"activity change, negative = inhibition",[3]; at 38 µM (top of the series),-7.66% (inactive)
same,"activity, negative = inhibition",[4]; at 7.69 µM (top of the series) unless noted,-2.06% [at 17.2 µM] (inactive)
same,Potency,[5],> 46 µM (inactive) and > 20.6 µM (inactive)
same,Potency,[6],> 46 µM (inactive) and > 20.6 µM (inactive)
same,Potency,[7],inactive
same,Potency,[8],inactive
same,outcome,[9],inactive
same,outcome,[10],inactive
same,outcome,[11],inactive
same,outcome,[12],inactive
same,"activity change, negative = inhibition",[13]; at 25.7 µM (top of the series),-0.371% (inactive)
same,max response,[13]; [19],-16.1%
same,max response,[13]; [20],-15.2%
same,Potency,[14],inactive
CN(C)[C@@H]1C(=O)C(C(N)=O)=C(O)[C@]2(O)C(=O)C3=C(O)c4c(O)ccc(Cl)c4[C@H](O)[C@H]3C[C@@H]12,"activity change, negative = inhibition",[1]; at 17.2 µM (top of the series),-2.16% (inactive)
same,"activity change, negative = inhibition",[1]; at 38 µM (top of the series),-12.4% (inactive)
same,Potency,[2],inactive
same,"activity change, negative = inhibition",[3]; at 17.2 µM (top of the series),-15.3% (inactive)
same,"activity change, negative = inhibition",[3]; at 38 µM (top of the series),-6.38% (inactive)
same,"activity, negative = inhibition",[4]; at 17.2 µM (top of the series),-1.53% (inactive)
same,"activity, negative = inhibition",[4]; at 38 µM (top of the series),3.61% (inactive)
same,Potency,[5],> 46 µM (inactive) and > 20.6 µM (inactive)
same,Potency,[6],> 46 µM (inactive) and > 20.6 µM (inactive)
same,Potency,[7],inactive
same,Potency,[8],inactive
same,outcome,[9],inactive
same,outcome,[10],inactive
same,outcome,[11],inactive
same,outcome,[12],inactive
same,"activity change, negative = inhibition",[13]; at 25.7 µM (top of the series),2.69% (inactive)
same,max response,[13]; [19],4.73%
same,max response,[13]; [20],8.96%
same,outcome,[15],inactive
same,Potency,[14],inactive
same,outcome,[16],inactive
same,"activity, negative = inhibition","[17]; at 28.7 µM (top of the series), parasite line A",-26.7% (inactive)
same,Potency,AS120,inactive
same,Potency,CP250,inactive
O=C(c1ccccc1)c1ccc2n1CC[C@H]2C(=O)O,"activity change, negative = inhibition",[1]; at 17.2 µM (top of the series),-5.93% (inactive)
same,"activity change, negative = inhibition",[1]; at 38 µM (top of the series),-1.3% (inactive)
same,Potency,[2],15.8 µM (active)
same,"activity change, negative = inhibition",[3]; at 17.2 µM (top of the series),-13.5% (inactive)
same,"activity change, negative = inhibition",[3]; at 38 µM (top of the series),-0.138% (inactive)
same,"activity, negative = inhibition",[4]; at 17.2 µM (top of the series),0.0746% (inactive)
same,"activity, negative = inhibition",[4]; at 38 µM (top of the series),5.51% (inactive)
same,Potency,[7],inactive
same,outcome,[9],inactive
same,outcome,[10],inactive
same,outcome,[11],inactive
same,outcome,[12],inactive
same,"activity change, negative = inhibition",[13]; at 25.7 µM (top of the series),1.19% (inactive)
same,max response,[13]; [19],-5.21%
same,max response,[13]; [20],-1.68%
same,outcome,[15],inactive
same,Potency,[14],inactive
same,"activity, negative = inhibition","[17]; at 12.8 µM (top of the series), parasite line A",1.36% (inactive)
same,"activity, negative = inhibition","[17]; at 12.8 µM (top of the series), parasite line B",2.01% (inactive)
same,Potency,AS120,inactive
same,Potency,CP250,inactive
O=c1c(-c2cccs2)nc2cnc(Oc3cccc(Cl)c3)nc2n1C1CC1,Potency,[18],> 11.4 µM (inactive)
same,Potency,[5],> 9.22 µM (inactive)
same,Potency,[6],> 46 µM (inactive)
same,Potency,[7],inactive
same,"activity change, negative = inhibition",[13]; at 57.5 µM (top of the series),-23.5% (inactive)
same,max response,[13]; [19],0.533%
same,max response,[13]; [20],-23.3%
CC(=O)[C@@H]1CC[C@@H]2[C@@H]3CCC4=CC(=O)CC[C@@]4(C)[C@H]3CC[C@]21C,"activity change, negative = inhibition",[1]; at 17.2 µM (top of the series),2.95% (inactive)
same,"activity change, negative = inhibition",[1]; at 38 µM (top of the series),10.7% (inactive)
same,Potency,[2],inactive
same,"activity change, negative = inhibition",[3]; at 17.2 µM (top of the series),-20.4% (inactive)
same,"activity change, negative = inhibition",[3]; at 38 µM (top of the series),-21.5% (inactive)
same,"activity, negative = inhibition",[4]; at 17.2 µM (top of the series),-0.332% (inactive)
same,"activity, negative = inhibition",[4]; at 38 µM (top of the series),9.04% (inactive)
same,Potency,[7],inactive
same,Potency,[8],inactive
same,"activity change, negative = inhibition",[13]; at 25.7 µM (top of the series),-4.74% (inactive)
same,max response,[13]; [19],-9.33%
same,max response,[13]; [20],-17.9%
